# The full list was thinned out, with the strongest signals kept by preference.
# B1: PFL (Pseudomonas fluorescens) (protein)
# chain: MSKYAVANQWGGSSAPWHPGGTWVLGARDNQNVVAIEIKSGDGGKSFTGTMTYAGEGPIGFKAQRTGQNQYNVENQWGGNDAPWHPGGKWVIGGRDNQNVIALSVTSSDGGKNLSGTNTYANEGPIGFRGQIE
# Assays:
# Experiment in all cases: glycan array binding signal (z-score within array); higher = stronger binding
# Details in all cases: glycan notation: IUPAC condensed, linker removed
# [1] = molecular target: Fuc(a1-2)Gal(b1-3)GalNAc(b1-3)Gal(a1-4)Gal(b1-4)Glc
# How it was run: (§1)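 From the Consortium for Functional Glycomics database, 3228 arrays were curated, keeping only those whose protein sequence was available. Binding is given as a within-array Z-score averaged across arrays sharing a protein sequence and across linkers. Negative Z-scores can be read as non-binding.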
# [2] = molecular target: Fuc(a1-2)Gal(b1-3)GlcNAc(b1-3)[Gal(b1-4)GlcNAc(b1-6)]Gal(b1-4)Glc
# How it was run: as §1
# [3] = molecular target: Fuc(a1-2)Gal(b1-3)[Fuc(a1-4)]GlcNAc(b1-3)[Fuc(a1-3)[Gal(b1-4)]GlcNAc(b1-6)]Gal(b1-4)Glc
# How it was run: as §1
# [4] = molecular target: Fuc(a1-2)[Gal(a1-3)]Gal(b1-3)GlcNAc(b1-2)Man(a1-3)[Fuc(a1-2)[Gal(a1-3)]Gal(b1-3)GlcNAc(b1-2)Man(a1-6)]Man(b1-4)GlcNAc(b1-4)[Fuc(a1-6)]GlcNAc
# How it was run: as §1
# [5] = molecular target: Fuc(a1-2)[Gal(a1-3)]Gal(b1-4)GlcNAc(b1-2)Man(a1-3)[Fuc(a1-2)[Gal(a1-3)]Gal(b1-4)GlcNAc(b1-2)Man(a1-6)]Man(b1-4)GlcNAc(b1-4)GlcNAc
# How it was run: as §1
# [6] = molecular target: Fuc(a1-2)[GalNAc(a1-3)]Gal(b1-3)GlcNAc(b1-2)Man(a1-3)[Fuc(a1-2)[GalNAc(a1-3)]Gal(b1-3)GlcNAc(b1-2)Man(a1-6)]Man(b1-4)GlcNAc(b1-4)[Fuc(a1-6)]GlcNAc
# How it was run: as §1
# [7] = molecular target: Fuc(a1-2)[GalNAc(a1-3)]Gal(b1-4)Glc
# How it was run: as §1
# [8] = molecular target: Fuc(a1-2)[GalNAc(a1-3)]Gal(b1-4)GlcNAc(b1-3)[Fuc(a1-2)[GalNAc(a1-3)]Gal(b1-4)GlcNAc(b1-6)]GalNAc
# How it was run: as §1
# [9] = molecular target: Fuc(a1-2)[GalNAc(a1-3)]Gal(b1-4)[Fuc(a1-3)]GlcNAc
# How it was run: as §1
# [10] = molecular target: Fuc(a1-3)GlcNAc
# How it was run: as §1
# [11] = molecular target: Fuc(a1-3)[GalNAc(b1-4)]GlcNAc
# How it was run: as §1
# [12] = molecular target: Fuc(a1-4)GlcNAc
# How it was run: as §1
# [13] = molecular target: Gal(a1-3)Gal(b1-3)[Fuc(a1-4)]GlcNAc(b1-2)Man(a1-3)[Gal(a1-3)Gal(b1-3)[Fuc(a1-4)]GlcNAc(b1-2)Man(a1-6)]Man(b1-4)GlcNAc(b1-4)GlcNAc
# How it was run: as §1
# [14] = molecular target: Gal(b1-3)[Fuc(a1-4)]GlcNAc(b1-2)Man(a1-3)[Gal(b1-3)[Fuc(a1-4)]GlcNAc(b1-2)Man(a1-6)]Man(b1-4)GlcNAc(b1-4)[Fuc(a1-6)]GlcNAc
# How it was run: as §1
# [15] = molecular target: Gal(b1-4)GlcNAc(b1-2)[Gal(b1-4)GlcNAc(b1-4)]Man(a1-3)[Gal(b1-4)GlcNAc(b1-2)[Gal(b1-4)GlcNAc(b1-6)]Man(a1-6)]Man(b1-4)GlcNAc(b1-4)GlcNAc
# How it was run: as §1
# [16] = molecular target: Gal(b1-4)GlcNAc(b1-2)[Gal(b1-4)GlcNAc(b1-4)]Man(a1-3)[GlcNAc(b1-4)][Gal(b1-4)GlcNAc(b1-2)Man(a1-6)]Man(b1-4)GlcNAc(b1-4)GlcNAc
# How it was run: as §1
# [17] = molecular target: Gal(b1-4)GlcNAc(b1-3)Gal(b1-3)GalNAc
# How it was run: as §1
# [18] = molecular target: Gal(b1-4)GlcNAc(b1-6)[Gal(b1-3)]GalNAc
# How it was run: as §1
# [19] = molecular target: Gal(b1-4)GlcNAc(b1-6)[Gal(b1-4)GlcNAc(b1-3)]GalNAc
# How it was run: as §1
# [20] = molecular target: Gal3S(b1-3)GalNAc
# How it was run: as §1
# [21] = molecular target: Gal6S(b1-4)Glc6S
# How it was run: as §1
# [22] = molecular target: GalNAc3S(b1-4)[Fuc(a1-3)]GlcNAc
# How it was run: as §1
# [23] = molecular target: Glc(a1-4)Glc
# How it was run: as §1
# [24] = molecular target: GlcNAc(a1-4)Gal(b1-4)GlcNAc(b1-3)Gal(b1-4)GlcNAc
# How it was run: as §1
# [25] = molecular target: GlcNAc(b1-3)Gal(b1-4)GlcNAc(b1-2)Man(a1-3)[GlcNAc(b1-3)Gal(b1-4)GlcNAc(b1-2)Man(a1-6)]Man(b1-4)GlcNAc(b1-4)GlcNAc
# How it was run: as §1
# [26] = molecular target: GlcNAc(b1-3)Gal(b1-4)GlcNAc(b1-3)GalNAc
# How it was run: as §1
# [27] = molecular target: GlcNAc(b1-3)Gal(b1-4)GlcNAc(b1-3)[GlcNAc(b1-3)Gal(b1-4)GlcNAc(b1-3)]GalNAc
# How it was run: as §1
# [28] = molecular target: GlcNAc(b1-3)Gal(b1-4)GlcNAc(b1-6)[Gal(b1-3)]GalNAc
# How it was run: as §1
# [29] = molecular target: GlcNAc(b1-6)Gal(b1-4)GlcNAc
# How it was run: as §1
# [30] = molecular target: Man(a1-2)Man(a1-3)[Man(a1-2)Man(a1-6)]Man(a1-6)[Man(a1-2)Man(a1-2)Man(a1-3)]Man(b1-4)GlcNAc(b1-4)GlcNAc
# How it was run: as §1
# [31] = molecular target: Man(a1-2)Man(a1-3)[Man(a1-6)]Man(a1-6)[Man(a1-2)Man(a1-3)]Man(b1-4)GlcNAc(b1-4)GlcNAc
# How it was run: as §1
# [32] = molecular target: Man(a1-2)Man(a1-6)[Man(a1-3)]Man(a1-6)[Man(a1-2)Man(a1-2)Man(a1-3)]Man(b1-4)GlcNAc(b1-4)GlcNAc
# How it was run: as §1
# [33] = molecular target: Man(a1-3)[Man(a1-6)]Man(a1-6)[Man(a1-2)Man(a1-3)]Man(b1-4)GlcNAc(b1-4)GlcNAc
# How it was run: as §1
# [34] = molecular target: Man(a1-3)[Man(a1-6)]Man(a1-6)[Man(a1-3)]Man
# How it was run: as §1
# [35] = molecular target: Man(a1-3)[Man(a1-6)]Man(a1-6)[Man(a1-3)]Man(b1-4)GlcNAc(b1-4)GlcNAc
# How it was run: as §1
# [36] = molecular target: Neu5Ac(a2-3)Gal(b1-3)[Fuc(a1-4)]GlcNAc
# How it was run: as §1
# [37] = molecular target: Neu5Ac(a2-3)Gal(b1-4)[Fuc(a1-3)]GlcNAc(b1-3)Gal
# How it was run: as §1
# [38] = molecular target: Neu5Ac(a2-6)Gal(b1-4)GlcNAc(b1-2)Man(a1-3)[GlcNAc(b1-2)Man(a1-6)]Man(b1-4)GlcNAc(b1-4)GlcNAc
# How it was run: as §1
# [39] = molecular target: Neu5Ac(a2-6)Gal(b1-4)GlcNAc(b1-3)Gal(b1-4)GlcNAc(b1-6)[Gal(b1-3)]GalNAc
# How it was run: as §1
# [40] = molecular target: Neu5Ac(a2-6)Gal(b1-4)GlcNAc(b1-6)[Gal(b1-3)]GalNAc
# How it was run: as §1
# [41] = molecular target: Neu5Gc(a2-6)GalNAc
# How it was run: as §1
binder,measurement,setting,value
B1,glycan array binding signal (z-score),[1],-0.111
same,glycan array binding signal (z-score),[2],-0.11
same,glycan array binding signal (z-score),[3],-0.113
same,glycan array binding signal (z-score),[4],0.415
same,glycan array binding signal (z-score),[5],-0.073
same,glycan array binding signal (z-score),[6],0.249
same,glycan array binding signal (z-score),[7],-0.112
same,glycan array binding signal (z-score),[8],-0.103
same,glycan array binding signal (z-score),[9],-0.111
same,glycan array binding signal (z-score),[10],-0.12
same,glycan array binding signal (z-score),[11],-0.105
same,glycan array binding signal (z-score),[12],-0.116
same,glycan array binding signal (z-score),[13],0.499
same,glycan array binding signal (z-score),[14],0.665
same,glycan array binding signal (z-score),[15],0.988
same,glycan array binding signal (z-score),[16],-0.117
same,glycan array binding signal (z-score),[17],-0.116
same,glycan array binding signal (z-score),[18],-0.113
same,glycan array binding signal (z-score),[19],-0.108
same,glycan array binding signal (z-score),[20],-0.116
same,glycan array binding signal (z-score),[21],-0.107
same,glycan array binding signal (z-score),[22],-0.116
same,glycan array binding signal (z-score),[23],-0.116
same,glycan array binding signal (z-score),[24],-0.117
same,glycan array binding signal (z-score),[25],-0.111
same,glycan array binding signal (z-score),[26],-0.112
same,glycan array binding signal (z-score),[27],-0.11
same,glycan array binding signal (z-score),[28],-0.115
same,glycan array binding signal (z-score),[29],-0.117
same,glycan array binding signal (z-score),[30],3.46
same,glycan array binding signal (z-score),[31],9.19
same,glycan array binding signal (z-score),[32],11.7
same,glycan array binding signal (z-score),[33],13.2
same,glycan array binding signal (z-score),[34],7.17
same,glycan array binding signal (z-score),[35],10.9
same,glycan array binding signal (z-score),[36],-0.12
same,glycan array binding signal (z-score),[37],-0.117
same,glycan array binding signal (z-score),[38],0.313
same,glycan array binding signal (z-score),[39],-0.118
same,glycan array binding signal (z-score),[40],-0.117
same,glycan array binding signal (z-score),[41],-0.114
